Assay results as given in PubChem BioAssay (Tox21).
Records with an inconclusive call do not appear. The source made the active and inactive calls. Unless noted, the call rests on the fitted dose curve; in most records, active means well fitted curve in the direction sought with a large enough effect in the repeat runs; inconclusive means weak or mixed curves; inactive means no such curve, though single readings can be large; an effect the other way counts as inactive or inconclusive.

Legend:
[1] = qHTS assay for small molecule agonists of the p53 signaling pathway (AID 651631; calls by dose curve; further: nearly all actives have a fitted effect of over 15% in size)
Procedure, shortened: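 Quantitative high-throughput format: 4,000 p53RE-bla HCT-116 cells/well, 5 h pre-incubation, 16 h compound exposure at 37 °C, 2 h room-temperature substrate step, fluorescence intensity measured.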

[2] = qHTS assay for small molecules that induce genotoxicity in human embryonic kidney cells expressing luciferase-tagged ATAD5 (AID 651632); further: nearly all actives have a fitted effect of over 15% in size
Procedure, shortened: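 Increased luciferase signal from ATAD5-tagged reporter cells indicates DNA-damage-driven ATAD5 induction. HEK293T cells are treated for 16 hr at 37C before detection with Amplite.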

[3] = qHTS assay for small molecule agonists of the p53 signaling pathway - cell viability (AID 651633; calls by dose curve;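 further: p53RE-bla HCT reporter cells with a stable beta-lactamase p53 reporter; series mostly up to about 83 µM; nearly all actives have a fitted effect of over 30% in size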)
Procedure, shortened: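 Viability counter-read: CellTiter-Glo luminescence (30 min, room temperature) in the same p53RE-bla plates. These plates had been exposed to compounds for 16 h at 37 C.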

[4] = qHTS assay for small molecules that induce genotoxicity in human embryonic kidney cells expressing luciferase-tagged ATAD5 - cell viability (AID 651634; calls by dose curve; further: nearly all actives have a fitted effect of over 25% in size)
Procedure, shortened: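 Cytotoxicity counterscreen in HEK293T cells bearing an ATAD5-luciferase reporter: live-cell protease activity measured by CellTiter-Fluor fluorescence after 15.5 hr compound exposure.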

[5] = qHTS assay for small molecule disruptors of the mitochondrial membrane potential - cell viability (AID 720634; calls by dose curve;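 further: human HepG2 liver cancer cells; series mostly up to about 83 µM; nearly all actives have a fitted effect of over 20% in size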)
Procedure, shortened: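 After overnight attachment at 37 C, HepG2 cells received compound or DMSO vehicle for 1 hr. Viability is then taken from ATP-driven luminescence following a 30 min room-temperature CellTiter-Glo step.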

[6] = qHTS assay for small molecule disruptors of the mitochondrial membrane potential (AID 720635)
Procedure, shortened: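 Mitochondrial membrane potential tracked with Mito-MPS dye, red aggregates (ex 540/em 590 nm) against green monomers (ex 490/em 535 nm). Compound treatment 1 hr at 37C, dye 30 min in HepG2.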

[7] = qHTS assay to test for compound auto fluorescence at 590 nm (red) in HepG2 cells (AID 720674)
Procedure, shortened: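 Red autofluorescence (Ex/Em 540/590 nm, Rose Bengal sodium equivalents) was measured in HepG2 cells, 2,000 per well in MEM plus 10% FBS, plated overnight at 37 C. Readings were taken 1 hr after adding 23 nL compound or DMSO, at 37 C and 5% CO2.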

[8] = qHTS assay to test for compound auto fluorescence at 535 nm (green) in HepG2 cells (AID 720675)
[9] = qHTS assay to test for compound auto fluorescence at 460 nm (blue) in HEK293 cells (AID 720678)
Procedure, shortened: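 Measured: blue fluorescence (Ex 405/Em 460 nm) of compound-treated HEK293 cells, incubated overnight at 37C with 5% CO2 and scaled to triamterene equivalents.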

[10] = qHTS assay to test for compound auto fluorescence at 590 nm (red) in HEK293 cells (AID 720679)
Procedure, shortened: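 Using HEK293 cells at 2,000 per well, the screen added 23 nL of each compound after cell attachment and incubated overnight (37C, 5% CO2). The plate reader then captured red-label fluorescence, Ex/Em 540/590nm.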

[11] = qHTS assay to test for compound auto fluorescence at 535 nm (green) in HEK293 cells (AID 720680)
[12] = qHTS assay to test for compound auto fluorescence at 460 nm (blue) in HEK293 cell free culture (AID 720681)
Procedure, shortened: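 Blue fluorescence (Ex 405/Em 460 nm, triamterene-equivalent) was read immediately after pin transfer of compound or DMSO into medium (DMEM, 10% FBS) without cells.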

[13] = qHTS assay to test for compound auto fluorescence at 535 nm (green) in HEK293 cell free culture (AID 720682)
Procedure, shortened: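 Measurement is a direct plate read of green fluorescence (485 nm in, 535 nm out) after compound addition to serum-supplemented DMEM lacking cells, with fluorescein used to express intensities.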

[14] = qHTS assay to test for compound auto fluorescence at 590 nm (red) in HEK293 cell free culture (AID 720683)
Procedure, shortened: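 Red-channel autofluorescence of compounds in culture medium (DMEM, 10% FBS), no cells, measured at 540/590 nm. Rose Bengal sodium is the reference fluorophore for equivalence.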

[15] = qHTS assay to test for compound auto fluorescence at 590 nm (red) in HepG2 cell free culture (AID 720684)
Procedure, shortened: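 Steps: dispense MEM/10% FBS medium, no cells; pin compound or DMSO vehicle; read red channel, Ex/Em 540/590 nm. Output given as Rose Bengal sodium equivalents.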

[16] = qHTS assay to test for compound auto fluorescence at 460 nm (blue) in HepG2 cell free culture (AID 720685)
Procedure, shortened: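 Compound (23 nL) or DMSO pinned into cell-free MEM with 10% FBS; blue fluorescence read at 405/460 nm excitation/emission, expressed as auto-fluorescence equivalency to triamterene.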

[17] = qHTS assay to test for compound auto fluorescence at 535 nm (green) in HepG2 cell free culture (AID 720686)
[18] = qHTS assay to test for compound auto fluorescence at 460 nm (blue) in HepG2 cells (AID 720687)
Procedure, shortened: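 Blue-channel autofluorescence (Ex/Em 405/460 nm, triamterene-equivalent) was measured after 1 hr compound exposure at 37 C, 5% CO2. Cells were HepG2, plated overnight at 37 C in MEM plus 10% FBS.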

[19] = target: Glucocorticoid receptor (Homo sapiens) (UniProt P04150); experiment: qHTS assay to identify small molecule agonists of the glucocorticoid receptor (GR) signaling pathway (AID 720691; active means well fitted activation curve with a large enough effect in the signal ratio in the repeat runs, not every such curve was filed as active; the % refers to the signal ratio)
Procedure, shortened: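 Agonist mode in a HeLa line carrying a GRE-controlled beta-lactamase reporter. Compounds act for 18 h at 37 C before a 2 h room-temperature FRET substrate step and fluorescence reading.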

[20] = target: Glucocorticoid receptor (Homo sapiens) (UniProt P04150); experiment: qHTS assay to identify small molecule antagonists of the glucocorticoid receptor (GR) signaling pathway (AID 720692; active means well fitted inhibition curve with a large enough effect in the signal ratio in the repeat runs, not every such curve was filed as active; the % refers to the signal ratio)
Procedure, shortened: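 Cells plated, rested 4 h at 37 C/5% CO2; compounds in DMSO pin-transferred; dexamethasone added to 5 nM final; 18 h at 37 C; B/G FRET substrate added, 2 h room temperature; fluorescence measured.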
On the % scale 0 is the no-effect control and ±100 the full control effect.

Glucocorticoid receptor (Homo sapiens), sequence (P04150 whole entry, looked up): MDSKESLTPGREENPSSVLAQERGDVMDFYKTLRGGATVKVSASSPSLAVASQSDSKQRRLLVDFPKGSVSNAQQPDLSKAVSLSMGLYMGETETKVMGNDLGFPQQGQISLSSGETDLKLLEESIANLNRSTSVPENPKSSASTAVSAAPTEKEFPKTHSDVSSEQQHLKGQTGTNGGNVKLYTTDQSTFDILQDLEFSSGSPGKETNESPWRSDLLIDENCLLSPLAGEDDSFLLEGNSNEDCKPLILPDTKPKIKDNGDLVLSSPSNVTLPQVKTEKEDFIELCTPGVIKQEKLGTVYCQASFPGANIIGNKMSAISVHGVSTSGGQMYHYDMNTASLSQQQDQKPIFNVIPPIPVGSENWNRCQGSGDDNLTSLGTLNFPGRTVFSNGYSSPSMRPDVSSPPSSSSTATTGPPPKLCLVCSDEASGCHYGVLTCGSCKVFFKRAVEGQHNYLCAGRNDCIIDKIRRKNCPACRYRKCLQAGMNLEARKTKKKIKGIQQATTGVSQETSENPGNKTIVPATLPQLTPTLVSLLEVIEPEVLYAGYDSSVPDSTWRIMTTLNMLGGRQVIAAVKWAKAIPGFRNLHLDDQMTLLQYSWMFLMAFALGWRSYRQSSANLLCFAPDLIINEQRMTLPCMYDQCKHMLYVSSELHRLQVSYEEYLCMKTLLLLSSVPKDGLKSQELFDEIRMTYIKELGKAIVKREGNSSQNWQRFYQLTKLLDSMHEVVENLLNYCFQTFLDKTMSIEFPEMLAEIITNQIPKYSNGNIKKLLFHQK

O=C(O)c1c2ccccc2cc2ccccc12
inactive: Potency [1] | Potency [2] | Potency [3] | Potency [4] | Potency [5] | Potency [6] | outcome [7] | outcome [8] | Potency [9] | outcome [10] | outcome [11] | Potency [12] | outcome [13] | outcome [14] | outcome [15] | outcome [16] | outcome [17] | outcome [18]

COC(=O)Cc1cccc2ccccc12
inactive: Potency [1] | Potency [2] | Potency [3] | Potency [4] | Potency [5] | outcome [7] | outcome [8] | Potency [9] | outcome [10] | outcome [11] | Potency [12] | outcome [13] | outcome [14] | outcome [15] | outcome [16] | outcome [17] | outcome [18] | Potency [19] | Potency [20]

CCN(CCCCOC(=O)c1ccc(OC)c(OC)c1)C(C)Cc1ccc(OC)cc1 (stereo unspecified)
inactive: Potency [1] | Potency [2] | Potency [3] | Potency [4] | Potency [5] | Potency [6] | fluorescence, relative to Rose Bengal [7] 0.21% [at 18.6 µM] | fluorescence, % of triamterene [9] 0.0022% [at 18.6 µM] | fluorescence, % of fluorescent control [10] -0.338% [at 18.6 µM] | fluorescence, % of fluorescein [11] 0.0099% [at 18.6 µM] | fluorescence, % of fluorescent control [12] 0.0098% [at 18.6 µM] | activity change [13] 0.0553% [at 18.6 µM] | fluorescence, % of fluorescent control [14] -0.0979% [at 18.6 µM] | fluorescence, % of Rose Bengal [15] 0.006% [at 18.6 µM] | fluorescence, % of fluorescent control [16] 0.0055% [at 18.6 µM] | fluorescence, % of fluorescein control [17] 0.0076% [at 18.6 µM] | fluorescence, % of fluorescent control [18] 0.0432% [at 18.6 µM] | Potency [19] | Potency [20]

O=P(c1ccccc1)(c1ccccc1)c1ccccc1
inactive: Potency [1] | Potency [2] | Potency [3] | Potency [4] | Potency [5] | outcome [7] | outcome [8] | Potency [9] | outcome [10] | outcome [11] | outcome [13] | outcome [14] | outcome [15] | outcome [16] | outcome [17] | outcome [18]

O=C(c1ccc(Cl)cc1)c1ccc(Cl)cc1
inactive: Potency [1] | Potency [2] | Potency [3] | Potency [4] | Potency [5] | outcome [7] | outcome [8] | Potency [9] | outcome [10] | outcome [11] | Potency [12] | outcome [13] | outcome [14] | outcome [15] | outcome [16] | outcome [17] | outcome [18]

CCC(C)CCCC(C)(C)O (stereo unspecified)
inactive: Potency [1] | Potency [2] | Potency [3] | Potency [4] | Potency [5] | outcome [7] | outcome [8] | Potency [9] | outcome [10] | outcome [11] | Potency [12] | outcome [13] | outcome [14] | outcome [15] | outcome [17] | outcome [18] | Potency [19] | Potency [20]

COc1cc(CNC(=O)CCCC/C=C/C(C)C)ccc1O
inactive: Potency [1] | Potency [2] | Potency [3] | Potency [4] | Potency [5] | outcome [7] | outcome [8] | Potency [9] | outcome [10] | outcome [11] | outcome [13] | outcome [14] | outcome [15] | outcome [16] | outcome [17] | outcome [18] | Potency [20]

CO[C@@H]1COCC[C@@H]1N[C@@H]1CC[C@@](C(=O)N2CCc3ncc(C(F)(F)F)cc3C2)(C(C)C)C1
inactive: Potency [1] | Potency [2] | Potency [3] | Potency [4] | Potency [5] | outcome [7] | outcome [8] | Potency [9] | outcome [10] | outcome [11] | Potency [12] | outcome [13] | outcome [15] | outcome [16] | outcome [17] | outcome [18] | Potency [20]
